Data reported in PubChem BioAssay (NCATS).
Values joined by “and” are separate entries in the source; they are usually repeats but may differ in a detail not shown here. Equal values may be shown once. Records with an inconclusive call do not appear. A number with no mark means an inactive call. Calls come from the whole dose curve; as a rule, active = well fitted activation curve with a large enough effect; inconclusive = small, poorly fitted or top-dose-only effect; inactive = no such curve, though single readings can be large or run the other way.

target: Cellular tumor antigen p53 (Homo sapiens) (UniProt P04637); experiment: Primary qHTS for small molecule compounds that upregulate eGFP-tagged delta133p53alpha (in N-terminal) cells. (AID 2060322); settings: NCI-H358 eGFP-delta133p53alpha fluorescence, 24 h; activation: active compounds read high;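 note: cells pre-induced with doxycycline then dosed without doxycycline; series mostly up to about 56 µM; 0% = DMSO vehicle and 100% = reference activator; nearly all actives have a fitted effect of over 75% in size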
Sequence (P04637 whole entry, looked up): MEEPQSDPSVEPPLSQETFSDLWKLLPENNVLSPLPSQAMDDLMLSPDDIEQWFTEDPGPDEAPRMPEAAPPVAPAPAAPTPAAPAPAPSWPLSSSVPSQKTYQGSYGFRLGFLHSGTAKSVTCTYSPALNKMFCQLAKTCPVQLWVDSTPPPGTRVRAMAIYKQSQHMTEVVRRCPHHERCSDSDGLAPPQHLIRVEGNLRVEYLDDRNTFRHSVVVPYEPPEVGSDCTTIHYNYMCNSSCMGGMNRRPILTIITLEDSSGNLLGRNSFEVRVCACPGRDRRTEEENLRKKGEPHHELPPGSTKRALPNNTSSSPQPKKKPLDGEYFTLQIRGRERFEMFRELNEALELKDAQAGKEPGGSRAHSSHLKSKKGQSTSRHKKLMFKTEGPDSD
How it was run: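 NCI-H358 cells pre-induced 24 h with 10 ng/ml doxycycline for eGFP-delta133p53alpha, plated dox-free and exposed 24 h at 37C to titrated compounds. Fixed, Hoechst-stained; gated GFP peak intensity by laser scanning cytometry, normalized to DMSO (0%) and 57.5 uM 5-azacytidine (100%).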

SMILES | activation
CC1(C)C(=O)CCC2(C)C1C(O)C=C1COC(=O)C12O (stereo not given) | 25.2%
C[N+]12CCC(CC1)C(OC(=O)C(O)(c1ccccc1)c1ccccc1)C2 (stereo not given) | -8.47%
NCC[C@H](O)C(=O)N[C@@H]1C[C@H](N)[C@@H](O[C@H]2O[C@H](CN)[C@@H](O)[C@H](O)[C@@H]2O)[C@H](O)[C@@H]1O[C@H]1O[C@H](CO)[C@@H](O)[C@H](N)[C@@H]1O | -2.51%
CC(C)OC(=O)OCOP(=O)(CO[C@H](C)Cn1cnc2c(N)ncnc21)OCOC(=O)OC(C)C | -1.51% and -14.1%
CCCSc1ccc2nc(NC(=O)OC)[nH]c2c1 | 6.69%
O=C(O)C1=CO[C@@H](O[C@@H]2O[C@H](CO)[C@H](O)[C@H](O)[C@H]2O)[C@@H]2C(CO)=CC[C@H]12 | 30.5%
O=c1[nH]c(=O)n([C@H]2C[C@@H](O)[C@@H](CO)O2)cc1F | -18.9%
CCC[C@@H](NC(=O)[C@@H]1[C@H]2CCC[C@@H]2CN1C(=O)[C@@H](NC(=O)[C@@H](NC(=O)c1cnccn1)C1CCCCC1)C(C)(C)C)C(=O)C(=O)NC1CC1 | 19.1%
CC(C)CCCC(C)N (stereo not given) | 0.565%
O=C(O)[C@H](O)c1ccccc1 | -6.21%
Cc1nc2ccccc2n1Cc1ccc(Cl)cc1 | -11.7%
CCN(CC)CC(=O)Nc1c(C)cccc1C(=O)OC | -9.21%
CCCCCCCCCCCCOCCOCCOCCOCCOCCOCCOCCOCCOCCO | 6.21%
C=C1C[C@@]2(O)O[C@@]3(C[C@H]2C(C)C)[C@H](C)CC[C@H]13 | 18.1%
CCCc1c(OCCCCc2nn[nH]n2)ccc(C(C)=O)c1O | -2.82%
CCOc1ccc(Cc2nccc3cc(OCC)c(OCC)cc23)cc1OCC | -22.6%
CCCN1CCCC[C@H]1C(=O)Nc1c(C)cccc1C | 9.6%
COc1ccc(O)cc1 | 1.69%
N#CC(=C1Nc2ccccc2S1)c1ccnc(OCc2ccc(CN3CCOCC3)cc2)n1 | -32.5%
O=C(/C=C/c1ccccc1)OCc1ccccc1 | -23.2%

SMILES | activation
CCc1cc(C(C)=NOCc2ccc(C3CCCCC3)c(C(F)(F)F)c2)ccc1CN1CC(C(=O)O)C1 | 10.9%
NC[C@H]1O[C@H](O[C@H]2[C@H](O[C@@H]3O[C@H](CO)[C@@H](O)[C@H]3O)C(O)[C@H](N)C[C@@H]2N)[C@H](N)[C@@H](O)[C@@H]1O (stereo not given in full) | 0%
O=C1NC(c2ccccc2)(c2ccccc2)C(=O)N1COP(=O)(O)O | -11.9%
CC(C)CN(C[C@@H](O)[C@H](Cc1ccccc1)NC(=O)O[C@H]1CO[C@H]2OCC[C@H]21)S(=O)(=O)c1ccc(N)cc1 | 22.9%
O=C(CN1CCNCC1)NC1CCCCC1 | 7.53%
CC(=O)Nc1ccc(S(=O)(=O)Nc2ccc([N+](=O)[O-])cc2)cc1 | -10.7%
CCCCCOc1ccccc1/C(=C\SC)n1ccnc1 | -16.7%
Oc1ccccc1 | -1.69%
C=C1C(=CC=C2CCC[C@]3(C)[C@@H]([C@H](C)CCCC(C)(C)O)CC[C@@H]23)C[C@@H](O)C[C@@H]1O | -4.26%
C/C=C1/[C@H](O[C@@H]2O[C@H](CO)[C@@H](O)[C@H](O)[C@H]2O)OC=C(C(=O)OC)[C@H]1CC(=O)O[C@@H]1O[C@H](CO)[C@@H](O)[C@H](O)[C@H]1O | -32.8%
Cc1nc(NC(=O)N2CCC[C@@H]2C(N)=O)sc1-c1csc(C(C)(C)C)n1 | -6.14%
Cc1cccc(C)c1NC(=O)CC12CCCN1CCC2 | 5.86%
CCCCCCCCOc1ccccc1C(=O)Nc1ccc(C(=O)OCC[N+](C)(CC)CC)cc1 | -5.01%
COc1ccccc1OCC(O)COC(N)=O (stereo not given) | -36.8% and 17.3%
COCCCCC(=NOCCN)c1ccc(C(F)(F)F)cc1 | 8.31%
CC(=O)O[C@]1(C(C)=O)CC[C@H]2[C@@H]3C=C(C)C4=CC(=O)CC[C@]4(C)[C@@H]3CC[C@@]21C | -16.9%
CN(C)CCN1CCN(c2cccc(Cl)c2)C1=O | -13%
O=S(=O)(O)c1ccc(O)cc1 | 5.08%
C[C@]1(Cn2ccnn2)[C@H](C(=O)O)N2C(=O)C[C@H]2S1(=O)=O | -22.6%
CCCCOC(=O)CCCCCCCCC(=O)OCCCC | -7.53%
